# PAD4 inh – PAD4 (human) enzyme inhibition. actives 0.41% (n = 330,000). inhibition, % at 6.36 µM. AID 485272. recombinant PAD4, RCA probe fluorescence polarization;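 active = percent inhibition above a cutoff equal to the mean of all tested compounds plus 3 SD, cut at about 15% in these data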;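 also: 0% = PAD4 with RCA probe and DMSO and 100% = probe without PAD4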
# LYPLA1 inh – blocks human lysophospholipase 1, a PME1 counter-screen; O75608; recombinant LYPLA1, FP-Rh probe fluorescence polarization; inhibition, % at 5.9 µM; actives 0.16% (n = 320,000);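 active = inhibition above the mean of all tested compounds plus 3 SD, set per campaign, cut at about 14% in these data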;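 also: inhibitors block serine hydrolase probe labeling of LYPLA1 so polarization falls; 0% = enzyme with DMSO and 100% = wells lacking LYPLA1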
# Target sequence (O75608 whole entry, looked up): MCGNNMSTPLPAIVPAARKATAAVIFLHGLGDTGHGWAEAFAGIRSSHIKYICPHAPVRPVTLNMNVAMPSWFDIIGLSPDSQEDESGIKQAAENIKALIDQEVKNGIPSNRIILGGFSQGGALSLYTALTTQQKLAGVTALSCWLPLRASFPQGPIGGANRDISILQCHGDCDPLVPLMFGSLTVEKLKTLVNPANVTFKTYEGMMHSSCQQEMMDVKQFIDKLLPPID
# GSTO1 counter – GSTO1 inhibition, counter-screen for RBBP9 inhibitors; P78417; recombinant GSTO1, activity-based probe fluorescence polarization; inhibition, % at 5.96 µM; actives 1.1% (n = 300,000);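 active = inhibition above the campaign mean inhibition plus 3 SD, cut at about 35% in these data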;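 also: 0% = GSTO1-1 with DMSO and 100% = wells lacking GSTO1-1 enzyme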
# Fam108B inh – counter-screen for RBBP9 inhibitors: inhibitors of mouse Fam108B. recombinant Fam108B, FP-Rh probe fluorescence polarization. actives 0.33% (n = 300,000). inhibition, % at 9.51 µM;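 active = inhibition above the screen mean inhibition plus 3 SD, computed separately per campaign, cut at about 18% in these data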;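 also: inhibitors lower polarization as less probe binds the enzyme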
# LYPLA2 inh – counter-screen for PME1 inhibitors: inhibitors of human LYPLA2. actives 0.38% (n = 320,000). AID 2177. recombinant LYPLA2, FP-Rh probe fluorescence polarization. O95372. inhibition, % at 5.9 µM;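 active = inhibition above the screen-wide mean plus 3 SD, limit set per campaign, cut at about 26% in these data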;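 also: 0% = LYPLA2 with DMSO and 100% = wells lacking LYPLA2 enzyme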
# Target sequence (O95372 whole entry, looked up): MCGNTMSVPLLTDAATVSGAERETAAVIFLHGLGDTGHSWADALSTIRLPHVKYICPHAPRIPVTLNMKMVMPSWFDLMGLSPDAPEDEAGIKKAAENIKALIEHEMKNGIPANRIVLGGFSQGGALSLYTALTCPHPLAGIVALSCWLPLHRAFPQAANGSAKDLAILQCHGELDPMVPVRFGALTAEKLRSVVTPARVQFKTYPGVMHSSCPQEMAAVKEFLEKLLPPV
# PME-1 inh – blocks human protein phosphatase methylesterase 1; recombinant PME-1, FP-Rh probe fluorescence polarization; inhibition, % at 5.9 µM; actives 0.53% (n = 320,000);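 active = inhibition above the campaign mean of all compounds plus 3 SD, cut at about 26% in these data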;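 also: competitive labeling of PME-1 active site by serine hydrolase directed probe; 0% = PME-1 with DMSO and 100% = wells lacking PME-1 enzyme; inhibitors block probe labeling so polarization falls and inhibition rises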
# GSTO1 confirm – GSTO1 (human) inhibition, confirmation; shares compounds with GSTO1 counter; recombinant GSTO1, probe fluorescence polarization; inhibition, % at 5.96 µM; actives 54% (n = 2,400); AID 2176;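 active = inhibition above the primary screen's cutoff, its mean inhibition plus 3 SD, cut at about 35% in these data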;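 also: loss of polarization as inhibitors block binding of rhodamine sulfonate ester activity probe; 0% = GSTO1 with DMSO and 100% = wells lacking GSTO1 enzyme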
# GSTO1 ABPP inh – GSTO1 (human) inhibition by gel ABPP | shares compounds with GSTO1 counter | recombinant GSTO1, gel ABPP SE-Rh probe fluorescence | inhibition, % at 1 µM | actives 30% (n = 130) | AID 463110;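 active = inhibition of the enzyme GSTO1 above about 75%, limit read from the data; inactive = inhibition below that limit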
# The depositor's hits bear a star; . = not tested or not shown. Rows were chosen to be rich in hits. Some 1.8% of all compounds tested hit in one or more screens of this group.
SMILES,PAD4 inh,LYPLA1 inh,GSTO1 counter,Fam108B inh,LYPLA2 inh,PME-1 inh,GSTO1 confirm,others
COc1cc(OC)cc(C(=O)Nc2nc(CC(=O)NC(C)c3ccccc3)cs2)c1 (configuration not stated),0,-5,-6,-1,-8,3,.,
CN(Cc1cn(-c2ccccc2)nc1-c1cc2ccccc2o1)C(=O)CCC(=O)O,-4,2,-4,1,-6,-10,.,
CCOC(=O)NC1(Nc2cccc(Cl)c2)Oc2ccccc2O1,0,-1,56*,2,2,-2,4,
Cc1c(CN(C)C)c2c(n1C)C(=O)c1ccc(Br)cc1-2,-6,2,-1,1,-1,9,.,
CC(C)(C)c1nnc2sc(SCC(=O)N3CCCCC3)nn2c1=O,9,.,.,.,.,.,.,
O=C(NCc1cccs1)C1CCC(CNS(=O)(=O)c2cccc3nsnc23)CC1 (configuration not stated),1,-1,2,1,9,0,.,
CCOC(=O)C1=C(C)N(c2ccccc2)C(=O)/C1=C\c1ccc(O)c(OC)c1,-7,-1,62*,5,-2,2,5,
O=C(CCCN1CCC(O)(c2ccc(Br)cc2)CC1)c1ccc(F)cc1,2,2,-4,7,18,9,.,
Cc1ccc(NC(=O)CCl)c(C)c1,2,-3,82*,0,3,-6,91*,
CCS(=O)(=O)NCc1ccc2[nH]c3c(c2c1)CCCC3,-15,-1,46*,6,-8,16,60*,
O=[N+]([O-])c1ccc(N2CCCCC2)nc1N1CCCCC1,-2,2,7,0,4,1,.,
COc1cc(OC)c([N+](=O)[O-])cc1/C=N/NC(=O)c1ccncc1,-8,-1,49*,2,-5,1,18,
Cc1nn(-c2ccccc2)c(Cl)c1C(=O)NCC(=O)O,5,-1,0,2,-10,-2,.,
CC(=O)N1CCN(C(=O)c2ccc(C)c(S(=O)(=O)N3CCCCC3)c2)CC1,0,.,.,.,.,.,.,
CN(Cc1c(O)ccc2c1oc(=O)c1ccccc12)C1CCCCC1,0,-6,46*,-1,3,7,42*,
COc1ccccc1CNC(=O)C(CCSC)NC(=O)c1cccc(S(=O)(=O)N2CCOCC2)c1 (configuration not stated),0,.,.,.,.,.,.,
Cc1ccc(N(CC2CO2)S(=O)(=O)c2ccccc2[N+](=O)[O-])cc1 (configuration not stated),4,0,87*,-3,-1,7,97*,GSTO1 ABPP inh=25
CCN(CC)c1ccc(/C=C/c2cc(-c3ccccc3)c3ccccc3n2)cc1,-56,-5,-16,-6,-20,4,.,
CC(CCc1ccccc1)NC(=O)CN1CCN(c2ccc(O)cc2)CC1 (configuration not stated),-3,1,38*,-1,8,9,8,
Cc1cc(C)c(S(=O)(=O)Nc2ccc(-c3cn4ccccc4n3)cc2)c(C)c1,4,-14,-1,4,-21,-7,.,
O=[N+]([O-])c1ccccc1N(CC1CO1)S(=O)(=O)c1ccccc1 (configuration not stated),-1,1,81*,2,-3,-1,94*,GSTO1 ABPP inh=12
ClCc1cc2ccccc2nc1Cl,-6,-3,43*,0,-3,0,95*,GSTO1 ABPP inh=40
CCC1Cc2c(nc(N)c3c(N)nc(N4CCCCC4)c(C#N)c23)O1 (configuration not stated),-3,10,1,8,8,17,.,
CC(C)c1ccc(-c2nc3c([nH]2)c(=O)n(C)c(=O)n3C)cc1,5,2,-1,-2,4,12,.,
COc1cccc(C(=O)NNC(=O)c2ccc3ccccc3c2O)c1,4,4,45*,-1,9,3,4,
SMILES,PAD4 inh,LYPLA1 inh,GSTO1 counter,Fam108B inh,LYPLA2 inh,PME-1 inh,GSTO1 confirm,others
CCN(CC(=O)NC(C)(C)C)C(=O)CCl,-3,1,67*,3,5,-8,86*,GSTO1 ABPP inh=11
COc1ccc([N+](=O)[O-])cc1NS(=O)(=O)c1cc(C(=O)N2CCN(C)CC2)ccc1OC,1,-5,.,.,-2,-4,.,
CCC(=O)N(CC)C1=C(O)c2ccccc2C(=O)C1=O,3,-3,38*,1,-4,2,32,
O=C(NC(Cc1ccccc1)C(=O)O)c1cccnc1Cl (configuration not stated),3,1,-3,-2,0,-4,.,
COC(=O)CCC(=O)OC1(C)C(=O)C2=CN(CCCCO)C(c3ccc(OC)cc3)=CC2=C(Br)C1=O (configuration not stated),28*,2,66*,4,3,6,60*,
COC(=O)c1oc2ccc(OC)cc2c1N,-4,1,-1,3,1,-1,.,
COc1ccc(C)cc1NC(=O)/C=C/c1ccc(OC)c(S(=O)(=O)N2CCOCC2)c1,-1,-2,.,.,-5,-2,.,
CN(C)c1cccc2c(S(=O)(=O)Nc3ccccn3)cccc12,-9,1,45*,4,2,7,7,
CC(C(=O)Nc1ccccc1F)N1CCN(C)CC1 (configuration not stated),0,-4,-4,-1,-1,-2,.,
CN1c2ccccc2N(C)C1(C)c1ccccc1,-4,-1,50*,0,-3,-4,7,
Cc1ccc(N(Cc2cc(=O)[nH]c3ccccc23)C(=O)CCl)c(C)c1,4,-1,64*,3,-1,4,75*,GSTO1 ABPP inh=27
CCOC(=O)c1sc(N2N=C(C)/C(=C\c3ccc(OCC(=O)OC)cc3)C2=O)nc1C,-11,-2,39*,12,9,2,13,
CN(C)S(=O)(=O)c1ccc(NC(=O)CCCNC(=O)c2ccc(Cl)cc2)cc1,-3,0,2,-2,7,2,.,
O=C(CCl)N(c1ccccc1)c1c[nH]c2ccccc12,3,-3,70*,5,-11,2,78*,GSTO1 ABPP inh=34
CCOC(=O)N1CCC(N2C(=O)c3ccccc3C2Nc2cc(C(=O)OC)cc(C(=O)OC)c2)CC1 (configuration not stated),-1,1,59*,-2,3,21,-1,
COCCn1c(=O)[nH]c(=O)c2c1nc(-c1ccc(-c3ccc(Cl)cc3[N+](=O)[O-])o1)n2Cc1ccccc1,-7,2,60*,17,14,15,4,
CCN(C(=O)CN1CCC(C(=O)OC)CC1)c1c(N)n(Cc2ccccc2)c(=O)[nH]c1=O,-1,.,.,.,.,.,.,

# Screening data: PubChem, The Scripps Research Institute Molecular Screening Center
